Measured values published in PubChem BioAssay (Tox21).
Values joined by “and” are separate entries in the source; they are usually repeats but may differ in a detail not shown here. Equal values may be shown once. Inconclusive results are not listed. A call without a number means that no potency is given here. Active and inactive are the calls of the source. Unless noted, calls come from the whole dose curve; as a rule, active = well fitted curve in the direction sought with a large enough effect in the repeat runs; inconclusive = weak or mixed curves; inactive = flat fitted curve, though single readings scatter.

Tests used:
[1] = qHTS assay to test for compound auto fluorescence at 535 nm (green) in HEK293 cells (AID 720680); note: potency is the fitted concentration of half-maximal effect
[2] = qHTS assay to test for compound auto fluorescence at 460 nm (blue) in HEK293 cell free culture (AID 720681)
In short: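 Compounds were added to cell-free DMEM with 10% FBS and fluorescence read directly. The blue channel used 405 nm excitation and 460 nm emission, with triamterene as the reference fluorophore.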

[3] = qHTS assay to test for compound auto fluorescence at 535 nm (green) in HEK293 cell free culture (AID 720682); note: potency is the fitted concentration of half-maximal effect
In short: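 Read-out: 485/535 nm fluorescence intensity, calibrated against fluorescein. Medium only (DMEM + 10% FBS, no cells); test compound or DMSO vehicle added by pintool before plate reading.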

[4] = qHTS assay to test for compound auto fluorescence at 590 nm (red) in HEK293 cell free culture (AID 720683)
In short: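 Cell-free wells of DMEM with 10% FBS received compound, and intrinsic fluorescence was read at excitation/emission 540/590 nm. Values expressed as equivalence to Rose Bengal sodium.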

[5] = qHTS assay to test for compound auto fluorescence at 590 nm (red) in HepG2 cell free culture (AID 720684)
In short: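 Rose Bengal sodium served as the reference for red signal. Test compounds were dispensed into serum-containing MEM (10% FBS) without cells, and plates were read at 540/590 nm.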

[6] = qHTS assay to test for compound auto fluorescence at 460 nm (blue) in HepG2 cell free culture (AID 720685)
In short: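 Cell-free plates of MEM plus 10% FBS received 23 nL compound or DMSO vehicle; blue-channel (405/460 nm) intensity scored against triamterene as reference fluorophore.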

[7] = qHTS assay to test for compound auto fluorescence at 535 nm (green) in HepG2 cell free culture (AID 720686); note: potency is the fitted concentration of half-maximal effect
[8] = qHTS assay to test for compound auto fluorescence at 460 nm (blue) in HepG2 cells (AID 720687)
In short: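 HepG2 cells in MEM with 10% FBS, attached overnight at 37 C, were exposed to compound or DMSO for 1 hr at 37 C, 5% CO2. Blue fluorescence was read at 405/460 nm, with triamterene as reference fluorophore.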

[9] = biological target: Glucocorticoid receptor (Homo sapiens) (UniProt P04150); experiment: qHTS assay to identify small molecule agonists of the glucocorticoid receptor (GR) signaling pathway (AID 720691; active = well fitted activation curve with a large enough effect in the signal ratio in the repeat runs, not every such curve was filed as active; the % refers to the signal ratio)
In short: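 Agonist-mode qHTS in HeLa cells stably expressing a glucocorticoid-response-element beta-lactamase reporter. Fluorescence intensity read with FRET substrate (2 h, room temperature) after 18 h compound treatment at 37 C.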

[10] = biological target: Glucocorticoid receptor (Homo sapiens) (UniProt P04150); experiment: qHTS assay to identify small molecule antagonists of the glucocorticoid receptor (GR) signaling pathway (AID 720692; active = well fitted inhibition curve with a large enough effect in the signal ratio in the repeat runs, not every such curve was filed as active; the % refers to the signal ratio)
In short: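 Inhibition of dexamethasone-driven (5 nM final) beta-lactamase expression was measured in GRE-reporter HeLa cells over 18 h at 37C. Fluorescence was read after 2 h with the B/G FRET substrate at room temperature.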
Tags give direction and shape of the fitted curve or compound fluorescence and quenching.

Glucocorticoid receptor (Homo sapiens), sequence (P04150 whole entry, looked up): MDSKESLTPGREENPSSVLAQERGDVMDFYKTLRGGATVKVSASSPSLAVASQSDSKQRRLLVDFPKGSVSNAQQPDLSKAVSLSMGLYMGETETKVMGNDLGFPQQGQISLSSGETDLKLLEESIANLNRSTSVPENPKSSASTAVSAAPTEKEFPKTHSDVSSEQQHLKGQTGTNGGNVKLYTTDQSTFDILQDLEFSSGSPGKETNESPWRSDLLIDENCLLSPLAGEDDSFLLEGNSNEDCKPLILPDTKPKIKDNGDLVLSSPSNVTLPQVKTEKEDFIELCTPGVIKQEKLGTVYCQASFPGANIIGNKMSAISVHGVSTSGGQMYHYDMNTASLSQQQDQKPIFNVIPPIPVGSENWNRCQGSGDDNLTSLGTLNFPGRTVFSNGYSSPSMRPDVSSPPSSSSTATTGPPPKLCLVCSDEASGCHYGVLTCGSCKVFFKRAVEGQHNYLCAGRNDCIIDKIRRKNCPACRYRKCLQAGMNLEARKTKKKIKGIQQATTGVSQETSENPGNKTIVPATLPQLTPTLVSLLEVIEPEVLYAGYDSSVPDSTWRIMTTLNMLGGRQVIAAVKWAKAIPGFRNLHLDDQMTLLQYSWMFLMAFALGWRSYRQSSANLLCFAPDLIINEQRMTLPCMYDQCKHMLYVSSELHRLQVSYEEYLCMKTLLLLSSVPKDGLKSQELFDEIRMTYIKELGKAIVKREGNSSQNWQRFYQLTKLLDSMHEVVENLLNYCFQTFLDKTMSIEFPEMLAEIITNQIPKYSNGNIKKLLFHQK

Structure (SMILES) | Potency [1] | outcome [2] | Potency [3] | Potency [4] | Potency [5] | outcome [6] | Potency [7] | outcome [8] | Potency [9] | Potency [10]
CC(=O)Oc1ccccc1C(=O)Nc1ncc([N+](=O)[O-])s1 | inactive | inactive | inactive | inactive | inactive | inactive | inactive | inactive | – | –
CC(CCC(=O)O)(c1ccc(O)cc1)c1ccc(O)cc1 | inactive | inactive | inactive | inactive | inactive | inactive | inactive | inactive | inactive | inactive
O=CCc1ccccc1 | inactive | inactive | inactive | inactive | inactive | inactive | inactive | inactive | inactive | inactive
O=C(COc1ccc(Cl)cc1)N1CCN(Cc2ccc3c(c2)OCO3)CC1 | inactive | inactive | inactive | inactive | inactive | inactive | inactive | inactive | – | –
c1ccc(Nc2ccccc2)cc1 | inactive | inactive | inactive | inactive | inactive | inactive | inactive | inactive | – | –
CC(C)Oc1ccc2c(=O)c(-c3ccccc3)coc2c1 | inactive | inactive | inactive | inactive | inactive | inactive | inactive | inactive | inactive | –
COc1cc([C@@H]2c3cc4c(cc3[C@H](O)[C@H]3COC(=O)[C@H]23)OCO4)cc(OC)c1OC | inactive | inactive | inactive | inactive | inactive | inactive | inactive | inactive | inactive | –
CCCCc1oc2ccccc2c1C(=O)c1cc(I)c(OCCN(CC)CC)c(I)c1 | inactive | inactive | inactive | inactive | inactive | inactive | inactive | inactive | – | –
O=C(/C=C/c1ccccc1)OCc1ccccc1 | inactive | inactive | inactive | inactive | inactive | inactive | inactive | inactive | inactive | inactive
COC(C)COC(C)COC(C)CO (stereo unspecified) | inactive | inactive | inactive | inactive | inactive | inactive | inactive | inactive | – | –
CCCCNS(=O)(=O)c1ccccc1 | inactive | inactive | inactive | inactive | inactive | inactive | inactive | inactive | inactive | inactive
O=C(Nc1ccc([N+](=O)[O-])cc1Cl)c1cc(Cl)ccc1O | inactive | inactive | inactive | inactive | inactive | inactive | inactive | inactive | inactive | –
Cc1cc2nc3c(=O)[nH]c(=O)nc-3n(C[C@H](O)[C@H](O)[C@H](O)CO)c2cc1C | 35.5 µM [fluorescent] (active) [middle of 4 runs] | inactive | 31.6 µM [fluorescent] (active) [middle of 4 runs] | inactive | inactive | inactive | 17.8 µM [fluorescent] (active) and 39.8 µM [fluorescent] (active) and 35.5 µM [fluorescent] (active) | inactive | inactive | –
NC=O | inactive | inactive | inactive | inactive | inactive | inactive | inactive | inactive | – | –
O=C(c1ccccc1)c1ccccc1O | inactive | inactive | inactive | inactive | inactive | inactive | inactive | inactive | inactive | inactive
Cc1c(OCC(F)(F)F)ccnc1CS(=O)c1nc2ccccc2[nH]1 (stereo unspecified) | inactive | inactive | inactive | inactive | inactive | inactive | inactive | inactive | inactive | inactive
Cc1[nH]c(=O)c(C#N)cc1-c1ccncc1 | inactive | inactive | inactive | inactive | inactive | inactive | inactive | inactive | – | –
CC(=O)CC/C=C(\C)CCC=C(C)C | inactive | inactive | inactive | inactive | inactive | inactive | inactive | inactive | – | –
OC[C@H]1O[C@@H]2O[C@H]3[C@H](O)[C@@H](O)[C@@H](O[C@H]4[C@H](O)[C@@H](O)[C@@H](O[C@H]5[C@H](O)[C@@H](O)[C@@H](O[C@H]6[C@H](O)[C@@H](O)[C@@H](O[C@H]7[C@H](O)[C@@H](O)[C@@H](O[C@H]8[C@H](O)[C@@H](O)[C@@H](O[C@H]1[C@H](O)[C@H]2O)O[C@@H]8CO)O[C@@H]7CO)O[C@@H]6CO)O[C@@H]5CO)O[C@@H]4CO)O[C@@H]3CO | inactive | inactive | inactive | inactive | inactive | inactive | inactive | inactive | inactive | inactive
CC(C)CC(C)(O)C#CC(C)(O)CC(C)C (stereo unspecified) | inactive | inactive | inactive | inactive | inactive | inactive | inactive | inactive | inactive | inactive
O=c1oc(=O)c2cc3c(=O)oc(=O)c3cc12 | inactive | inactive | inactive | inactive | inactive | inactive | inactive | inactive | – | –
O=[N+]([O-])c1ccc2c(c1)Cc1ccccc1-2 | inactive | inactive | inactive | inactive | inactive | inactive | inactive | inactive | inactive | –
COC(=O)c1ccccc1 | inactive | inactive | inactive | inactive | inactive | inactive | inactive | inactive | – | –
c1cc(N(CC2CO2)CC2CO2)ccc1OCC1CO1 (stereo unspecified) | inactive | inactive | inactive | inactive | inactive | inactive | inactive | inactive | – | –
CCCCCCCCCC(=O)OC | inactive | inactive | inactive | inactive | inactive | inactive | inactive | inactive | – | –
